Assay in all cases: NCI-60 one-dose screen, 48 h (100 = growth as untreated, 0 = no growth, -100 = all killed)
The test system of one assay is SK-MEL-2 melanoma. Conditions: 10 µM unless noted.
The test system of the next assay is EKVX NSCLC. Conditions: 10 µM unless noted.
For another assay, the system named is SN12C renal. Particulars: 10 µM unless noted.
The test system of another assay is UO-31 renal. Conditions: 10 µM unless noted.
For a further assay, the system named is TK-10 renal. Particulars: 10 µM unless noted.
The subject of another assay is ACHN renal. Particulars: 10 µM unless noted.
The test system of the next assay is CAKI-1 renal. Conditions: 10 µM unless noted.
The subject of a further assay is A498 renal. Conditions: 10 µM.
The subject of another assay is HL-60(TB) leukemia. Conditions: 10 µM unless noted.
The test system of a further assay is CCRF-CEM leukemia. Conditions: 10 µM unless noted.
The test system of a further assay is MOLT-4 leukemia. Conditions: 10 µM unless noted.
The next assay deals with SR leukemia. Conditions: 10 µM unless noted.
In the next assay the test system is RPMI-8226 leukemia. Particulars: 10 µM unless noted.
In another assay the test system is OVCAR-8 ovarian. Conditions: 10 µM unless noted.
In another assay the test system is OVCAR-5 ovarian. Conditions: 10 µM unless noted.
The next assay has as its system OVCAR-4 ovarian. Particulars: 10 µM unless noted.
For another assay, the system named is SK-OV-3 ovarian. Conditions: 10 µM unless noted.
In a further assay the test system is IGROV1 ovarian. Particulars: 10 µM unless noted.
A further assay relates to OVCAR-3 ovarian. Particulars: 10 µM unless noted.
The next assay concerns HS 578T breast. Particulars: 10 µM unless noted.

This is part of a sample that, as a whole, favours compounds with a hit. Of some 83,000 tested, about 20% had one in any assay.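 Step 1: grow cells in 96-well plates. Step 2: add test compound at a single concentration. Step 3: incubate 48 h. Step 4: record percent growth.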 A number with no mark means an inactive call. The source made the active and inactive calls. How the source made its calls: active means growth percent below 10; inactive means the rest.

This is an account of results in PubChem BioAssay (NCI).

As to `CC(=O)Nc1nc2c(s1)CC[C@@]1(C)C2=CC[C@H]2[C@@H]3CC[C@H](O)[C@@]3(C)CC[C@@H]21`, the growth in the assay with SK-MEL-2 melanoma is 47.4%; in the assay on EKVX NSCLC, 92.5%; in the assay with SN12C renal, 74%; in the assay on UO-31 renal, 80.3%; in the assay on TK-10 renal, 91.1%; with ACHN renal it was 63.9%. For the same compound, the growth is 44.1% with CAKI-1 renal; 67.8% in the assay on A498 renal; 29.3% in the assay with HL-60(TB) leukemia; 38.8% with CCRF-CEM leukemia; 50.8% in the assay with MOLT-4 leukemia; 24.9% in the assay with SR leukemia. The growth with RPMI-8226 leukemia was 34.1%; in the assay with OVCAR-8 ovarian, 80%; with OVCAR-5 ovarian, 92.3%; in the assay on OVCAR-4 ovarian, 87.4%; with SK-OV-3 ovarian, 81.9%; with IGROV1 ovarian, 64.3%. In addition, the growth is 13.7% with OVCAR-3 ovarian and 60.5% in the assay on HS 578T breast.

As to `Cc1cnc(/C=C/C(=O)O)cc1-c1cc2c(cc1C)C(C)(C)CCC2(C)C`, the growth with SK-MEL-2 melanoma was 74.4%; with EKVX NSCLC, 46%; in the assay on SN12C renal, 90.5%; in the assay on UO-31 renal it was 68.4%; in the assay with TK-10 renal, 113%; in the assay on ACHN renal it was 81.7%. Also, the growth with CAKI-1 renal was 79%; in the assay with A498 renal, 105%; in the assay on HL-60(TB) leukemia it was 63.3%; with CCRF-CEM leukemia, 85%; in the assay with MOLT-4 leukemia, 85.5%; with SR leukemia, 66%. The growth is 50.4% in the assay on RPMI-8226 leukemia; 89.5% in the assay with OVCAR-8 ovarian; 104% in the assay on OVCAR-5 ovarian; 85.4% in the assay on OVCAR-4 ovarian; 84.4% in the assay on SK-OV-3 ovarian; 94.4% with IGROV1 ovarian. In addition, the results for the growth with OVCAR-3 ovarian and in the assay on HS 578T breast were 57.8% and 69.9%, respectively.

In the case of `CCCCCCCCCCCCCCCCCC1OC[C@@H](COC(=O)O[C@@H](C(=O)O[C@H]2C[C@@]3(O)[C@@H](OC(=O)c4ccccc4)[C@@H]4[C@]5(OC(C)=O)CO[C@@H]5C[C@H](O)[C@@]4(C)C(=O)[C@H](OC(C)=O)C(=C2C)C3(C)C)[C@@H](NC(=O)c2ccccc2)c2ccccc2)O1` (stereo not given in full), the growth in the assay with SK-MEL-2 melanoma was 82.9%; in the assay on EKVX NSCLC, 96.9%; in the assay on SN12C renal it was 72%; in the assay on UO-31 renal, 93.5%; in the assay on TK-10 renal, 108%; in the assay on ACHN renal, 92.4%. The growth with CAKI-1 renal was 89.3%; with A498 renal, 70.9%; in the assay on HL-60(TB) leukemia it was 35.8%; in the assay with CCRF-CEM leukemia, 59.2%; in the assay on MOLT-4 leukemia, 58.7%; in the assay with SR leukemia it was 47.8%. The growth in the assay on RPMI-8226 leukemia is 15.2%; in the assay with OVCAR-8 ovarian, 64.8%; in the assay with OVCAR-5 ovarian, 53.9%; in the assay with OVCAR-4 ovarian it was 80.8%; with SK-OV-3 ovarian, 57.9%; in the assay on IGROV1 ovarian, 50.4%. Also, the results for the growth with OVCAR-3 ovarian and with HS 578T breast were 29.2% and 57.3%, respectively.

Consider `C=C1C[C@](OC)([C@H](O)C(=O)N[C@@H](OC)[C@@H]2C[C@@H](O)C(C)(C)[C@@H](C[C@@H](COC)OC)O2)O[C@H](C)[C@@H]1C`, for which the growth in the assay on SK-MEL-2 melanoma was -64.8% (active); with EKVX NSCLC it was -33.9% (active); in the assay on SN12C renal, -29.9% (active); in the assay on UO-31 renal, -61.7% (active); with TK-10 renal it was -36% (active); with ACHN renal, -84.6% (active). For the same compound, the growth with CAKI-1 renal is -39.7% (active); in the assay on A498 renal, -87.1% (active); in the assay with HL-60(TB) leukemia, -52% (active); in the assay on CCRF-CEM leukemia it was -24.3% (active); in the assay on MOLT-4 leukemia, -51.7% (active); in the assay on SR leukemia it was -39.2% (active). The growth with RPMI-8226 leukemia is -72.5% (active); with OVCAR-8 ovarian, -20.8% (active); in the assay with OVCAR-5 ovarian, -29.8% (active); with OVCAR-4 ovarian, -38.4% (active); in the assay on SK-OV-3 ovarian it was -9.43% (active); in the assay with IGROV1 ovarian, -66.8% (active). Further, the growth in the assay with OVCAR-3 ovarian is -43.9% (active); in the assay on HS 578T breast it was -46.2% (active).

Consider `O=Cc1cn(Cc2ccc(Cl)cc2)c2ccccc12`, for which the growth in the assay on SK-MEL-2 melanoma was 82.7%; in the assay with EKVX NSCLC, 88.9%; in the assay on SN12C renal, 89.6%; in the assay on UO-31 renal, 61.4%; in the assay with TK-10 renal it was 0.213% (active); in the assay with ACHN renal, 91.6%. Also, the growth in the assay with CAKI-1 renal was -20.8% (active); in the assay with A498 renal it was -89.8% (active); with HL-60(TB) leukemia, 97.7%; with CCRF-CEM leukemia it was 89.6%; with MOLT-4 leukemia it was 90.1%; with SR leukemia it was 80.9%. Also, the growth is 77.1% in the assay on RPMI-8226 leukemia; 90.1% with OVCAR-8 ovarian; -36.7% (active) with OVCAR-5 ovarian; 57.5% in the assay on OVCAR-4 ovarian; 31.1% with SK-OV-3 ovarian; 6.46% (active) in the assay on IGROV1 ovarian. In addition, the growth is 63.8% in the assay on OVCAR-3 ovarian and 83.9% in the assay with HS 578T breast.

With `COc1ccc2c(c1)c(C1(O)CC(CSC#N)OC1=O)cn2C(=O)c1ccc(Cl)cc1` (stereo not given), the growth is 80% with SK-MEL-2 melanoma; 89.6% in the assay with EKVX NSCLC; 94% in the assay with SN12C renal; 78.5% with UO-31 renal; 103% in the assay with TK-10 renal; 94.5% in the assay on ACHN renal. For the same compound, the growth with CAKI-1 renal is 82.9%; in the assay on A498 renal, 153%; in the assay with HL-60(TB) leukemia, 94.6%; in the assay with CCRF-CEM leukemia it was 82%; with MOLT-4 leukemia, 93.2%; with SR leukemia, 84.8%. For the same compound, the growth in the assay on RPMI-8226 leukemia is 91.9%; with OVCAR-8 ovarian, 98.8%; in the assay with OVCAR-5 ovarian it was 99.4%; with OVCAR-4 ovarian it was 101%; in the assay with SK-OV-3 ovarian it was 109%; in the assay with IGROV1 ovarian, 77.2%. The growth was 108% with OVCAR-3 ovarian and 101% in the assay on HS 578T breast.

Take `COc1ccc(/C=C\c2cc(OC)c(OC)c(OC)c2)cc1OCC(=O)Nc1nc2ccc(C(F)(F)F)cc2s1`: the growth is -2.78% (active) with SK-MEL-2 melanoma; 77.3% in the assay on EKVX NSCLC; 45.8% in the assay on SN12C renal; 21% in the assay on UO-31 renal; 8.6% (active) with TK-10 renal; 38.2% with ACHN renal. Besides, the growth in the assay on CAKI-1 renal is 24.5%; in the assay with A498 renal, 14.3%; in the assay on HL-60(TB) leukemia, 11.8%; with CCRF-CEM leukemia it was 25.4%; in the assay with MOLT-4 leukemia, 16.3%; with SR leukemia, 26.5%. The growth with RPMI-8226 leukemia is 21.2%; with OVCAR-8 ovarian it was 17.5%; in the assay on OVCAR-5 ovarian, 94.1%; in the assay with OVCAR-4 ovarian, 57.4%; in the assay on SK-OV-3 ovarian, 10.8%; in the assay on IGROV1 ovarian, 19.3%. Also, the growth in the assay on OVCAR-3 ovarian is -51.8% (active); with HS 578T breast, -8.14% (active).
